{"source": "PubChem BioAssay (Tox21)", "note": "Results filed as inconclusive are left out. Unmarked numbers belong to inactive results. Calls come from the whole dose curve; as a rule, active = well fitted cell-killing curve with a large enough effect in the repeat runs; inconclusive = weak or mixed curves, or effect the other way; inactive = flat fitted curve, though single readings scatter. % is set by controls: 0 for no effect and ±100 for the full control effect. Note: top concentration of the series differs between compounds; nearly all actives have a fitted effect of over 50% in size."}
{"assay": "qHTS RealTime-Glo MT Cell Viability Assay in HEK293 cells - 24 hour (AID 1224886)", "conditions": "RealTime-Glo luminescence; series mostly up to 76.8 µM; activity change, negative = cytotoxicity: at the top concentration", "how_it_was_run": "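Luminescence generated by NanoLuc from substrate produced by living HEK293 cells served as the viability signal. Each value reflects the reading at its stated time point during continuous 40 h compound exposure at 37 C.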"}
{"smiles": "CN(C)CCc1c[nH]c2ccc(C[C@H]3COC(=O)N3)cc12", "activity change, negative = cytotoxicity": "3.94% [at 35.3 µM]"}
{"smiles": "CCCCCCCCS(=O)(=O)O", "activity change, negative = cytotoxicity": "-2.49%"}
{"smiles": "CC(C)(C)C(=O)NCCCC(=O)O", "activity change, negative = cytotoxicity": "3.8% [at 35.3 µM]"}
{"smiles": "CC(C)(C)NCC(O)COc1cccc2c1CCC(=O)N2", "note": "(configuration not stated)", "activity change, negative = cytotoxicity": "0.984% [at 35.3 µM]"}
{"smiles": "O=C(c1ccccc1)c1cccc(O)c1", "activity change, negative = cytotoxicity": "-26.2%"}
{"smiles": "CCNC(=O)C(C)OC(=O)Nc1ccccc1", "note": "(configuration not stated)", "activity change, negative = cytotoxicity": "-1.03%"}
{"smiles": "Cc1ccccc1OCC(=O)O", "activity change, negative = cytotoxicity": "1.88%"}
{"smiles": "Nc1nc(Cl)cc(Cl)n1", "activity change, negative = cytotoxicity": "11.1%"}
{"smiles": "O=C(O)Cc1c(Cl)ccc(Cl)c1Cl", "activity change, negative = cytotoxicity": "-0.22%"}
{"smiles": "CCCCCC(=O)CC", "activity change, negative = cytotoxicity": "14.7%"}
{"smiles": "CC(C)(Sc1cc(C(C)(C)C)c(O)c(C(C)(C)C)c1)Sc1cc(C(C)(C)C)c(O)c(C(C)(C)C)c1", "activity change, negative = cytotoxicity": "0.0325% [at 35.3 µM]"}
{"smiles": "COc1cc(S(N)(=O)=O)cc(C(=O)O)c1OC", "activity change, negative = cytotoxicity": "1.71% [at 35.3 µM]"}
{"smiles": "C=CCCCCCCCCCCCCCC", "activity change, negative = cytotoxicity": "-1.45% [at 15.8 µM]"}
{"smiles": "CC(C)(C)c1ccc(C(=O)CCCCl)cc1", "activity change, negative = cytotoxicity": "0.912% [at 35.3 µM]"}
{"smiles": "CN(C)CCC[C@@]1(c2ccc(F)cc2)OCc2cc(C#N)ccc21", "activity change, negative = cytotoxicity": "-2.57% [at 35.3 µM]"}
{"smiles": "O=c1c(O)c(O)c1=O", "activity change, negative = cytotoxicity": "0.937%"}
{"smiles": "NNC(=O)CCCCC(=O)NN", "activity change, negative = cytotoxicity": "0.839%"}
{"smiles": "Cc1ccc(O)c(C(=O)c2ccccc2)c1", "activity change, negative = cytotoxicity": "-9.02%"}
{"smiles": "CCCCCCC(O)CO", "note": "(configuration not stated)", "activity change, negative = cytotoxicity": "1.44%"}
{"assay": "qHTS RealTime-Glo MT Cell Viability Assay in HEK293 cells - 8 hour (AID 1224887)", "conditions": "RealTime-Glo luminescence; series mostly up to 76.8 µM; activity change, negative = cytotoxicity: at the top concentration", "how_it_was_run": "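Kinetic, non-lysing viability readout. Seed HEK293 (600/well) with reagent, incubate 5 h at 37 C/5% CO2, pin 23 nL compound in DMSO, incubate at 37 C, read luminescence at 0, 8, 16, 24, 32, 40 h.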"}
{"smiles": "CC(O)C(CO)C(C)O", "note": "(configuration not stated)", "activity change, negative = cytotoxicity": "2.27%"}
{"smiles": "Cc1cc(O)c(Cl)cc1C", "activity change, negative = cytotoxicity": "-0.413%"}
{"smiles": "CCCCCCCCCCCCCCCCN(C)C", "activity change, negative = cytotoxicity": "5.23% [at 6.97 µM]"}
{"smiles": "Cc1ccc2ccccc2n1", "activity change, negative = cytotoxicity": "5.52%"}
{"smiles": "CCCCC(CC)COC(=O)CC#N", "note": "(configuration not stated)", "activity change, negative = cytotoxicity": "1.79%"}
{"smiles": "CCCCCCCCCCCBr", "activity change, negative = cytotoxicity": "-1.78% [at 35.3 µM]"}
{"smiles": "COC(=O)C(c1ccccc1Cl)N1CCc2sccc2C1", "note": "(configuration not stated)", "activity change, negative = cytotoxicity": "5.3% [at 35.3 µM]"}
{"smiles": "CCO/C=C1\\N=C(c2ccccc2)OC1=O", "activity change, negative = cytotoxicity": "13.7%"}
{"smiles": "C=CCN(CC=C)CC=C", "activity change, negative = cytotoxicity": "3.84%"}
{"smiles": "CC[N+](C)(CC)CC", "activity change, negative = cytotoxicity": "6.42%"}
{"smiles": "C/C(Cl)=C/CCl", "activity change, negative = cytotoxicity": "2.92%"}
{"smiles": "C=CC(C)(CCC=C(C)C)OC(=O)C(C)C", "note": "(configuration not stated)", "activity change, negative = cytotoxicity": "2.38%"}
{"smiles": "CCCCC(O)/C=C(C)/C=C/C=C/C(=O)N1CCCC1=O", "note": "(configuration not stated)", "activity change, negative = cytotoxicity": "9.51% [at 35.3 µM]"}
{"smiles": "CCOCCOCCOC(C)=O", "activity change, negative = cytotoxicity": "8.8%"}
{"smiles": "CC12CCCC=C1C(=O)OC2=O", "note": "(configuration not stated)", "activity change, negative = cytotoxicity": "4.33%"}
{"smiles": "CCCc1ccc(O)c(OC)c1", "activity change, negative = cytotoxicity": "-0.27%"}
{"smiles": "COc1cc(OC)cc(OC)c1", "activity change, negative = cytotoxicity": "5.23% [at 35.3 µM]"}
{"smiles": "CCCCCCC(=O)c1ccccc1", "activity change, negative = cytotoxicity": "-4.86%"}
{"smiles": "CC(=O)SC[C@@H](C)C(=O)N1CCC[C@H]1C(=O)N[C@@H](Cc1ccccc1)C(=O)O", "activity change, negative = cytotoxicity": "16.9% [at 35.3 µM]"}
{"smiles": "CN(C)CCc1c[nH]c2ccc(C[C@H]3COC(=O)N3)cc12", "activity change, negative = cytotoxicity": "2.37% [at 35.3 µM]"}
{"smiles": "CCCCCCCCS(=O)(=O)O", "activity change, negative = cytotoxicity": "2.42%"}
{"smiles": "CC(C)(C)C(=O)NCCCC(=O)O", "activity change, negative = cytotoxicity": "2.77% [at 35.3 µM]"}
{"smiles": "CC(C)(C)NCC(O)COc1cccc2c1CCC(=O)N2", "note": "(configuration not stated)", "activity change, negative = cytotoxicity": "2.99% [at 35.3 µM]"}
{"smiles": "O=C(c1ccccc1)c1cccc(O)c1", "activity change, negative = cytotoxicity": "-1.07%"}
{"smiles": "CCNC(=O)C(C)OC(=O)Nc1ccccc1", "note": "(configuration not stated)", "activity change, negative = cytotoxicity": "-6.49%"}
{"smiles": "Cc1ccccc1OCC(=O)O", "activity change, negative = cytotoxicity": "0.0092%"}
{"smiles": "Nc1nc(Cl)cc(Cl)n1", "activity change, negative = cytotoxicity": "2.36%"}
{"smiles": "O=C(O)Cc1c(Cl)ccc(Cl)c1Cl", "activity change, negative = cytotoxicity": "2.45%"}
{"smiles": "CCCCCC(=O)CC", "activity change, negative = cytotoxicity": "2.89%"}
{"smiles": "CC(C)(Sc1cc(C(C)(C)C)c(O)c(C(C)(C)C)c1)Sc1cc(C(C)(C)C)c(O)c(C(C)(C)C)c1", "activity change, negative = cytotoxicity": "1.27% [at 35.3 µM]"}
{"smiles": "COc1cc(S(N)(=O)=O)cc(C(=O)O)c1OC", "activity change, negative = cytotoxicity": "3.57% [at 35.3 µM]"}
{"smiles": "C=CCCCCCCCCCCCCCC", "activity change, negative = cytotoxicity": "-3.89% [at 15.8 µM]"}
{"smiles": "CC(C)(C)c1ccc(C(=O)CCCCl)cc1", "activity change, negative = cytotoxicity": "-14.2% [at 35.3 µM]"}
{"smiles": "CN(C)CCC[C@@]1(c2ccc(F)cc2)OCc2cc(C#N)ccc21", "activity change, negative = cytotoxicity": "9.52% [at 35.3 µM]"}
{"smiles": "O=c1c(O)c(O)c1=O", "activity change, negative = cytotoxicity": "2.85%"}
{"smiles": "NNC(=O)CCCCC(=O)NN", "activity change, negative = cytotoxicity": "0.673%"}
{"smiles": "Cc1ccc(O)c(C(=O)c2ccccc2)c1", "activity change, negative = cytotoxicity": "-16.6%"}
{"smiles": "CCCCCCC(O)CO", "note": "(configuration not stated)", "activity change, negative = cytotoxicity": "3.69%"}
